SMILES strings stand for the structures. For some assays here: Measured potencies and affinities stand elsewhere.

Holding throughout (set-up): scale not given: direction of the effect not stated beside the values
Test [1] deals with Protein translocase subunit SecA (Escherichia coli (strain K12)) (UniProt P10408). The test is described as follows: Assay to Identify E. coli SecA ATPase Inhibitors. The test is classed as functional. As to conditions: 30 µM.
The target of test [2] is T1, Ubiquitin-activating enzyme e1, putative (Leishmania donovani (strain BPK282A1)) (UniProt E9BSI1).
T1 sequence (whole entry): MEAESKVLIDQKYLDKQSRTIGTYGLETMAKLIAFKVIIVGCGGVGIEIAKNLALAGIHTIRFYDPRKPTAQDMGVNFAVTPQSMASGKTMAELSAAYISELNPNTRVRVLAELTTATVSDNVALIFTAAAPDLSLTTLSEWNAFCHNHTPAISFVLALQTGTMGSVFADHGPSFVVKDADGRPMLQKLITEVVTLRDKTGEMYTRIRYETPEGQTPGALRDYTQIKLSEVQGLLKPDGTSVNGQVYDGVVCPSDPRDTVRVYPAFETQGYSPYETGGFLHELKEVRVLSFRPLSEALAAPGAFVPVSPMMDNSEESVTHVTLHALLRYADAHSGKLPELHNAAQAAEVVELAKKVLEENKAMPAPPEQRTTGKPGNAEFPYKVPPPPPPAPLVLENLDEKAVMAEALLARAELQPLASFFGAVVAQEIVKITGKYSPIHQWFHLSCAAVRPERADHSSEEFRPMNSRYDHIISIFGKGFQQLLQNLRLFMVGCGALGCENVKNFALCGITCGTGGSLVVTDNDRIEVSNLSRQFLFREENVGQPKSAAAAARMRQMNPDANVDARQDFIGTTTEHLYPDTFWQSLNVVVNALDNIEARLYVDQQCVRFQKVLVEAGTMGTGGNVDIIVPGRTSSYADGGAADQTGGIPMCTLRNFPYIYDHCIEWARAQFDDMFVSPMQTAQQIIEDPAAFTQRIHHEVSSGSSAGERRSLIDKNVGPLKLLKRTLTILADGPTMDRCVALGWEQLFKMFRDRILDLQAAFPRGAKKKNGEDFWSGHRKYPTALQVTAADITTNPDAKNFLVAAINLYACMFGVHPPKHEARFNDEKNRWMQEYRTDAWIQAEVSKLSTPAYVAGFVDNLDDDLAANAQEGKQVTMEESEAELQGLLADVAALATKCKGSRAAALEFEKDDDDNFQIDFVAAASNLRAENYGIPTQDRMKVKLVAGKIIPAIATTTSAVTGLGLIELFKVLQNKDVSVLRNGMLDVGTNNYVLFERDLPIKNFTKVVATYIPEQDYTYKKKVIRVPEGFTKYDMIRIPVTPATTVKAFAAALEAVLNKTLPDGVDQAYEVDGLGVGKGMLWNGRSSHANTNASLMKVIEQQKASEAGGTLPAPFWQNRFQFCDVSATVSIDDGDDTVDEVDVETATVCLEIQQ
The test can be described thus: Leishmania donovani Ubiquitin Activating Enzyme (LdE1). The format is functional. As to conditions: 30 µM.

For test [3], the target named is AMP-activated protein kinase, AMPK (Homo sapiens) (UniProt P54646+O43741+P54619+Q9UGJ0+Q9Y478+Q13131+Q9UGI9). The test is described as follows: AMP-dependent Kinase enzyme assay. An in vitro enzyme assay that detects ADP turnover that is directly proportional to AMPK activity. This uses naive AMPK that is activated during the assay with MK-8722. The test is classed as functional. Conditions: 30 µM.

Test [4] deals with Sialic acid-binding Ig-like lectin 9 (Homo sapiens) (UniProt Q9Y336). The test can be described thus: Hs-Siglec9 ALPHAscreen SOP 20170721. Conditions: 10 µM. A general note: Alpha assays give light when donor and acceptor beads are brought close together.
A further test concerns Trypanosoma cruzi. The test can be described thus: Trypanosoma cruzi phosphomannomutase and mannose-1-phosphate guanylyltransferase assay. The test is classed as functional. As to conditions: 10 µM.
In test [5] the target is T2, Arginase-2, mitochondrial (Homo sapiens) (UniProt P78540).
T2 sequence (whole entry): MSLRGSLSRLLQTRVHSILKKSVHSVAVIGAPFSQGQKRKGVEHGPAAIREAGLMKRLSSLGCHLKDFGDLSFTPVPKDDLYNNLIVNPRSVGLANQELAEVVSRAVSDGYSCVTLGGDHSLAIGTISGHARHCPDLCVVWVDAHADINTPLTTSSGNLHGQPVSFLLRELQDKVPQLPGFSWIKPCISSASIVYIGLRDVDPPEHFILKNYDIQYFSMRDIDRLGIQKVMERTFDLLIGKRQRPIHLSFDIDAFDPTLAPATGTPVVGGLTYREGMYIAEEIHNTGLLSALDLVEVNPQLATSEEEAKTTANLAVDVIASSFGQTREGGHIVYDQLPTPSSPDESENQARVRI
The test is described as follows: in vitro enzyme assay to detect the production of urea directly proportional to the activity of Arginase II. Note: in the data most compounds retested in dose-response had high values. The format is functional. Conditions: 33.3 µM.

For test [6], the target named is T3, Proteasome subunit beta (Trypanosoma cruzi) (UniProt O96673).
T3 sequence (whole entry): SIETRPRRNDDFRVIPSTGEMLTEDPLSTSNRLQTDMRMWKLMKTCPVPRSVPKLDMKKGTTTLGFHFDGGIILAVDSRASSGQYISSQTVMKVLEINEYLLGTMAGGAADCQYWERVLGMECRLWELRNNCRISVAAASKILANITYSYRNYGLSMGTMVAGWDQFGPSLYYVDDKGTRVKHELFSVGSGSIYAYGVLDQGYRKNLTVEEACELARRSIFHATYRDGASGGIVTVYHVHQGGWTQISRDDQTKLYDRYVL
The test is described as follows: Trypanosoma cruzi proteasome chymotrypsin-like activity (TcProtChymo) assay. Note: in the data most compounds retested in dose-response had high values. The test is classed as functional. Conditions: 9.37 µM.

The species entered for a further test is Homo sapiens. The test can be described thus: To identify inhibition of the IFN signalling (Jak-Stat) pathway via expression of an eGFP reporter gene under the control of an IFN-stimulated response element (ISRE) containing MxA promoter. The test is classed as functional. As to conditions: 30 µM.
Test [7] addresses T4, Tyrosyl-tRNA synthetase, putative (Trypanosoma cruzi (strain CL Brener)) (UniProt Q4DSP6).
T4 sequence (whole entry): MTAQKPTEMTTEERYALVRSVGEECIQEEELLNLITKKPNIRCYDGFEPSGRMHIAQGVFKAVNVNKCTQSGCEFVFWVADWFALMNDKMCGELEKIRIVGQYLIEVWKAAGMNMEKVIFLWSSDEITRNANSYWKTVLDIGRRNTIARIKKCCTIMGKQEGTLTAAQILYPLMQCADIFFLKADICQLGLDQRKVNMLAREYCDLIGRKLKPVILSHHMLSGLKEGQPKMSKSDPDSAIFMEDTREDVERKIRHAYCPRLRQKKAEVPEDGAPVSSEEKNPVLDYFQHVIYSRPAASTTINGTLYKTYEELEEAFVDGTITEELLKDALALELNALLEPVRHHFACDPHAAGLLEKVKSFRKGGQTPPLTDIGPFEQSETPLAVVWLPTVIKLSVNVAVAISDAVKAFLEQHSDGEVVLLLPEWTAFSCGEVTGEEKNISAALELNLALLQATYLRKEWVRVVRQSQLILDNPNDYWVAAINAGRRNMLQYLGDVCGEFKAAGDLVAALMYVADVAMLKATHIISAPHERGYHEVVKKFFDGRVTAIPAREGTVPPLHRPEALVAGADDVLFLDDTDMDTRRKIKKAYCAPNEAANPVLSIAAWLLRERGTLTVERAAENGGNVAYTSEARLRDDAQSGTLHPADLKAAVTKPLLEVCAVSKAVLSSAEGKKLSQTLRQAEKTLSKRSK
The test can be described thus: Trypanosoma cruzi tyrosyl tRNA synthetase (TcYRS) _High Tyrosine SOP. Note: in the data most compounds retested in dose-response had high values. Conditions: 30 µM. The test is classed as functional.

The target of test [8] is T4, Tyrosyl-tRNA synthetase, putative (Trypanosoma cruzi (strain CL Brener)). The test can be described thus: Trypanosoma cruzi tyrosyl tRNA synthetase (TcYRS) SOP. The test is classed as functional. As to conditions: 30 µM.
In test [9] the target is Chromo domain-containing protein 1 (Saccharomyces cerevisiae (strain ATCC 204508 / S288c) (Baker's yeast)) (UniProt P32657). The test is described as follows: ScCHD-1 Enzyme Inhibition Assay. Note: in the data most compounds retested in dose-response had high values. The format is functional. Conditions: 30 µM.
Sequence of Chromo domain-containing protein 1 (Saccharomyces cerevisiae (strain ATCC 204508 / S288c) (Baker's yeast)) (P32657 whole entry, the tested form may be a part): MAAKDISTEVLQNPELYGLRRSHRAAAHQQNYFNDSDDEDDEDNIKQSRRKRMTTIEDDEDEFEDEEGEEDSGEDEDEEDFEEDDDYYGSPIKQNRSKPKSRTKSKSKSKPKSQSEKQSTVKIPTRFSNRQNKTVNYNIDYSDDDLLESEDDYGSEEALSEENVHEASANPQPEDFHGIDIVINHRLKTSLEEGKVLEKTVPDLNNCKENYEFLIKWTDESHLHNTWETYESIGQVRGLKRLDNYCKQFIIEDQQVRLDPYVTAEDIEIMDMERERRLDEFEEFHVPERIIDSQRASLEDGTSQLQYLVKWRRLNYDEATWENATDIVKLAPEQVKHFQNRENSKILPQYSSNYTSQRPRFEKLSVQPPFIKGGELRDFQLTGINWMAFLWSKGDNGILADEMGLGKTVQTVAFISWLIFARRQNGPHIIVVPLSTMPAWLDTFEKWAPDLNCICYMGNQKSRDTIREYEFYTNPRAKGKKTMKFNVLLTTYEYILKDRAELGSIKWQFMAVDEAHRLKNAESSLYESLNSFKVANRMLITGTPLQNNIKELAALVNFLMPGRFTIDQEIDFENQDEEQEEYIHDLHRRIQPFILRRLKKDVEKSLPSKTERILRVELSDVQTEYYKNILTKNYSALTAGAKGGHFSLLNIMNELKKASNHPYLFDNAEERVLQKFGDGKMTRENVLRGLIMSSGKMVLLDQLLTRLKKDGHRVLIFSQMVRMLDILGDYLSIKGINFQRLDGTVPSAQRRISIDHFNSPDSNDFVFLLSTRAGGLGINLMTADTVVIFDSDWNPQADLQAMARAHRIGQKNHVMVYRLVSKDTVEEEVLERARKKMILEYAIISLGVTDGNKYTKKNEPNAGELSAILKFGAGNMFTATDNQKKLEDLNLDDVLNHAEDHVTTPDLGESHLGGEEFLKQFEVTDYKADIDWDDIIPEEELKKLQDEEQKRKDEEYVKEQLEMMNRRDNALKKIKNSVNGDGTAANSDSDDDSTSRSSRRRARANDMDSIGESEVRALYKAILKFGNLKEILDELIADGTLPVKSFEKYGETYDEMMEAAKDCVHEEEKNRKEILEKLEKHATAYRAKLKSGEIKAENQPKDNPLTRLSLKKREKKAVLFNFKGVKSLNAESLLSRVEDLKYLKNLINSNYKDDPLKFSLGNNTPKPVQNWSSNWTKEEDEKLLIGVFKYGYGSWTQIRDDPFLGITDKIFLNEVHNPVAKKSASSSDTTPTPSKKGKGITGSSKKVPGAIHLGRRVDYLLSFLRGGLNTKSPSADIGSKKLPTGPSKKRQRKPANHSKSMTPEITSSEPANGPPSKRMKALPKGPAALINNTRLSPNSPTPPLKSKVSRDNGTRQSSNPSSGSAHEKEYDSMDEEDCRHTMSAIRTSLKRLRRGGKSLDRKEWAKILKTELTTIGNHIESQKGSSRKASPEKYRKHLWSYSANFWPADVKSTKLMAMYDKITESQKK

Sequence of Protein translocase subunit SecA (Escherichia coli (strain K12)) (P10408 whole entry): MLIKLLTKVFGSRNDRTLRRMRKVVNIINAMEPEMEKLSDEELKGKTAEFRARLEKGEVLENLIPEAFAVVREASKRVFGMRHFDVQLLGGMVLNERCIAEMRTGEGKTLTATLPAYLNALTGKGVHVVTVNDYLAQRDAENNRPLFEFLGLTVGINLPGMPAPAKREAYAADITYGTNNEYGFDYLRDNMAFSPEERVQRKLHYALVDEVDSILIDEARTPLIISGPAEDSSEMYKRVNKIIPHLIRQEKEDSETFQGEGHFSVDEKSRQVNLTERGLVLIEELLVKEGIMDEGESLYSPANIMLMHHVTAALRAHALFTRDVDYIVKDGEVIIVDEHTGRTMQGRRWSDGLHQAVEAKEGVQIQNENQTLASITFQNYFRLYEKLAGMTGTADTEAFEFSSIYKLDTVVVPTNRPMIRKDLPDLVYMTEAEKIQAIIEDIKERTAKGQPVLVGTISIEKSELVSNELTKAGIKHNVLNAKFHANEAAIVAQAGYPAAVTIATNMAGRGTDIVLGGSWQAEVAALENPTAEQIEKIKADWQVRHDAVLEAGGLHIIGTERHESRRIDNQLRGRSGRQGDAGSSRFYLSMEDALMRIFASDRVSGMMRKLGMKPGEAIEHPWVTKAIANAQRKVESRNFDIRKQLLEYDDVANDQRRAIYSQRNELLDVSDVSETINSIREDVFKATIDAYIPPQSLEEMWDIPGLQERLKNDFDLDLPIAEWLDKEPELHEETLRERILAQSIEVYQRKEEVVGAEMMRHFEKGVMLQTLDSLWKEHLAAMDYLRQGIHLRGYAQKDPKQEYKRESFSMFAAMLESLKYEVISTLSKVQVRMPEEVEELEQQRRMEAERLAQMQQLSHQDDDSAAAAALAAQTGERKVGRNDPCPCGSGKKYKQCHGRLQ
Sequence of Sialic acid-binding Ig-like lectin 9 (Homo sapiens) (Q9Y336 whole entry): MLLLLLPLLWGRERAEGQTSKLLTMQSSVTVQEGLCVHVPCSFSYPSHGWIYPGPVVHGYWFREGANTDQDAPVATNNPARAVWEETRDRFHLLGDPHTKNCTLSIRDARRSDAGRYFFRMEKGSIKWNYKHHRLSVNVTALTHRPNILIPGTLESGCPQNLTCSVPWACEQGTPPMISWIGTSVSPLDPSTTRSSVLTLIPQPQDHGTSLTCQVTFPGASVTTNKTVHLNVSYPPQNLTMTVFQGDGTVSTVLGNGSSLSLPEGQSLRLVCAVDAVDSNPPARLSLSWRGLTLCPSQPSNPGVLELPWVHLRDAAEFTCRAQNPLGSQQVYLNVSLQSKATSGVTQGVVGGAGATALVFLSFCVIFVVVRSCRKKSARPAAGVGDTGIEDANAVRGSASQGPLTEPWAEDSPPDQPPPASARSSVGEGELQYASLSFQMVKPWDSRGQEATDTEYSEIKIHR

For `COc1ccc(C(=O)NCCc2nnc3ccccn23)c(OC)c1`, the Percent Effect in test [1] was -6.68%; in [2], 5.2%; in test [3] it was 5.94%; in test [4], -6.61%; with Trypanosoma cruzi it was -7.93%; in [5], -3.16%. Besides, the Percent Effect in test [6] is 13.5%; in the test filed under Homo sapiens, 13%; in test [7], 0%; in [8], 2.35%; in [9], -16.9%.
As for `Cc1nc2cc(C3CCN(Cc4cccc(F)c4F)C3)nn2c(O)c1C` (stereo not given), the Percent Effect in [1] was -0.873%; in test [2], 12.2%; in [3] it was 12.9%; in [4] it was -3.49%; with Trypanosoma cruzi, 0.988%; in test [5], -1.16%. For the same compound, the Percent Effect is 2.81% in [6]; 10.8% in the test filed under Homo sapiens; 3.23% in test [7]; 11.7% in test [8]; -14.4% in test [9].
As to `CN(c1ccc(F)c(F)c1)S(=O)(=O)c1cc(C(=O)O)cs1`, the Percent Effect in test [1] is -0.362%; in test [2], -5.41%; in test [3], -0.676%; in test [4], 1.81%; in the test with Trypanosoma cruzi it was -6.32%; in test [5] it was -1.6%. The Percent Effect is -5.95% in test [6]; 10.4% in the test listed under Homo sapiens; -0.493% in test [7]; -1.24% in [8]; -2.7% in test [9].
Regarding `CC(=O)c1cc(CC(=O)NCc2ccc(CN(C)C)cc2)cs1`, the Percent Effect in [1] was -2.94%; in test [2], 8.11%; in test [3], -1.37%; in test [4], 9.94%; in the test with Trypanosoma cruzi it was 6.37%; in test [5], 0.476%. Further, the Percent Effect in test [6] is -1.21%; in the test listed under Homo sapiens, 1.37%; in test [7], 2.65%; in test [8] it was 4.88%; in test [9], -2.09%.
Turning to `CC(=O)Nc1nc(C(=O)Nc2ccc(N3CCCCC3)nc2)cs1`, the Percent Effect was -1.91% in [1]; -3.8% in test [2]; 22.9% in test [3]; 0.734% in test [4]; -3.18% in the test on Trypanosoma cruzi; -1.5% in test [5]. Moreover, the Percent Effect in [6] was 10.6%; in the test listed under Homo sapiens, 11.2%; in [7], 9.38%; in test [8], 10.1%; in test [9] it was -11.6%.
With `CNC(=O)C1Cn2ccnc2C2(CCN(Cc3cccc(C)n3)CC2)O1` (stereo not given), the Percent Effect is -2.65% in test [1]; 2.7% in [2]; 2.26% in test [3]; -4.02% in test [4]; -6.35% in the test with Trypanosoma cruzi; -8.6% in [5]. Further, the Percent Effect in test [6] came out at 9.41%; in the test listed under Homo sapiens, 0.488%; in [7] it was 4.32%; in test [8], 10.3%; in test [9], 0.265%.
As to `Cc1ccc(C(=O)CCC(=O)N2CCC(c3nncn3C)CC2)cc1`, the Percent Effect in test [1] was -8.28%; in test [2], 15.6%; in test [3], -6.09%; in test [4], 19.9%; with Trypanosoma cruzi, 5.24%; in test [5], 1.78%. Moreover, the Percent Effect in [6] is 11.3%; in the test listed under Homo sapiens it was 9.84%; in test [7] it was 5.83%; in test [8] it was 24.4%; in test [9], -1.85%.
As to `Cc1ccc(-c2csc(N)c2C#N)cc1`, the Percent Effect in [1] is -0.493%; in [2] it was 6.67%; in [3], -1.04%; in [4], 11.3%; with Trypanosoma cruzi, -3.34%; in [5] it was -4.05%. Further, the Percent Effect in test [6] was 13.1%; in the test filed under Homo sapiens, 28%; in test [7], -6.35%; in [8], -12.8%; in [9] it was 2.72%.
Regarding `COc1c(C)cnc(CSc2nnc(C)s2)c1C`, the Percent Effect is -4.15% in test [1]; 5.33% in [2]; -1.7% in test [3]; 12.8% in test [4]; 6.33% in the test with Trypanosoma cruzi; 8.33% in test [5]. Also, the Percent Effect in test [6] is 4.53%; in the test listed under Homo sapiens, 6.59%; in test [7], 1.64%; in test [8] it was 6.17%; in [9], -14.7%.
Take `CC(Cn1ccnc1)NC(=O)NCCc1ccccn1` (stereo not given): the Percent Effect in test [1] was -1.01%; in [2], 21.1%; in test [3], -0.947%; in test [4] it was -4.27%; in the test on Trypanosoma cruzi it was 1.69%; in [5], -2.3%. For the same compound, the Percent Effect was 21.2% in [6]; 6.74% in the test filed under Homo sapiens; 5.39% in test [7]; 21.9% in [8]; -8.97% in test [9].

Values taken from ChEMBL document CHEMBL3988442, “University of Dundee, Small-Polar-MMV Screening Library” (2021).
